Several values for one entry are separate records, joined by “and”; a condition that tells them apart may be missing. Identical values can stand only once. Out of some 5,500 compounds screened, about 2,000 (36%) were called active. Not shown: some 18% with an inconclusive outcome. Cut-off read from the data, not from the text of the source: active = normalized growth mostly below about 0.91 (no sharp cut-off); inconclusive = no clear call, values can overlap the other calls; inactive = mostly above about 0.92. The list shows a part of the results.
Experiment: chemical genetic growth profiling, strain panel (AID 1159580);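 note: tested at 20 µM; growth read once vehicle control cultures reached saturation at 30 °C; 1 = growth at the plate median or of vehicle wells; lower values mean less growth of the strain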
Details: S. cerevisiae deletion strains, growth OD

Measured: normalized growth

NCCS
inactive: locus YAL013W, strain DEP1, stronger effect = lower value 1 | locus YAL021C, strain ccr4, stronger effect = lower value 0.977 | locus YAL026C, strain drs2, stronger effect = lower value 0.99 | locus YAL030W, strain snc1, stronger effect = lower value 1.01 | locus YAL040C, strain CLN3, stronger effect = lower value 0.985 | locus YBL061C, strain skt5, stronger effect = lower value 0.988 | locus YBR009C, strain hhf1, stronger effect = lower value 0.988 | locus YBR021W, strain FUR4, stronger effect = lower value 1 | locus YBR023C, strain chs3, stronger effect = lower value 0.987 | locus YBR171W, strain sec66, stronger effect = lower value 0.998 | locus YBR229C, strain ROT2, stronger effect = lower value 1.01 | locus YBR231C, strain swc5, stronger effect = lower value 0.991 | locus YBR279W, strain paf1, stronger effect = lower value 1 | locus YCL011C, strain gbp2, stronger effect = lower value 0.982 | locus YCL016C, strain dcc1, stronger effect = lower value 0.976 | locus YCL029C, strain bik1, stronger effect = lower value 1.02 | locus YCL061C, strain MRC1 (second series), stronger effect = lower value 1.01 | locus YCL061C, strain MRC1, stronger effect = lower value 1 | locus YCL069W, strain vba3, stronger effect = lower value 0.992 | locus YCR088W, strain abp1, stronger effect = lower value 0.994 | locus YDL005C, strain med2, stronger effect = lower value 0.981 | locus YDL035C, strain GPR1, stronger effect = lower value 1.02 | locus YDL040C, strain nat1, stronger effect = lower value 0.992 | locus YDL074C, strain BRE1, stronger effect = lower value 1.02 | locus YDL101C, strain DUN1, stronger effect = lower value 1.01 | locus YDL134C, strain PPH21, stronger effect = lower value 1.02 | locus YDL185W, strain tfp1, stronger effect = lower value 1 | locus YDL192W, strain arf1, stronger effect = lower value 1.01 | locus YDR001C, strain nth1, stronger effect = lower value 0.997 | locus YDR069C, strain doa4, stronger effect = lower value 0.988 | locus YDR101C, strain arx1, stronger effect = lower value 1 | locus YDR137W, strain rgp1, stronger effect = lower value 1 | locus YDR150W, strain NUM1, stronger effect = lower value 1.01 | locus YDR159W, strain sac3, stronger effect = lower value 0.986 | locus YDR162C, strain NBP2, stronger effect = lower value 1.01 | locus YDR195W, strain ref2 0.923 | locus YDR297W, strain sur2, stronger effect = lower value 0.999 | locus YDR318W, strain mcm21, stronger effect = lower value 1.01 | locus YDR334W, strain swr1, stronger effect = lower value 0.972 | locus YDR335W, strain msn5, stronger effect = lower value 0.991 | locus YDR363W, strain ESC2, stronger effect = lower value 1.03 | locus YDR388W, stronger effect = lower value 1.01 | locus YDR392W, strain spt3, stronger effect = lower value 0.969 | locus YDR502C, strain sam2, stronger effect = lower value 1.01 | locus YEL003W, strain gim4, stronger effect = lower value 0.986 | locus YEL037C, strain rad23, stronger effect = lower value 0.983 | locus YEL061C, strain CIN8 (second series), stronger effect = lower value 0.976 | locus YEL061C, strain CIN8, stronger effect = lower value 1.01 | locus YER002W, strain NOP16, stronger effect = lower value 0.992 | locus YER015W, strain faa2, stronger effect = lower value 0.995 | locus YER016W, strain bim1, stronger effect = lower value 1 | locus YER110C, stronger effect = lower value 1.02 | locus YER111C, strain swi4, stronger effect = lower value 0.986 | locus YER155C, strain BEM2 (second series), stronger effect = lower value 0.982 | locus YER155C, strain BEM2, stronger effect = lower value 1.01 | locus YER167W, strain BCK2, stronger effect = lower value 1.02 | locus YFR010W, strain ubp6, stronger effect = lower value 0.981 | locus YGL078C, strain dbp3, stronger effect = lower value 1.02 | locus YGL086W, strain mad1, stronger effect = lower value 1.01 | locus YGL167C, strain pmr1, stronger effect = lower value 0.982 | locus YGL173C, strain kem1, stronger effect = lower value 0.986 | locus YGL227W, strain vid30, stronger effect = lower value 0.984 | locus YGL240W, strain doc1, stronger effect = lower value 0.976 | locus YGL248W, strain PDE1, stronger effect = lower value 1.01 | locus YGL253W, strain hxk2, stronger effect = lower value 0.979 | locus YGR078C, strain PAC10, stronger effect = lower value 1.02 | locus YGR135W, strain pre9, stronger effect = lower value 1.02 | locus YGR229C, strain SMI1, stronger effect = lower value 1.01 | locus YGR252W, strain gcn5, stronger effect = lower value 1.04 | locus YHR013C, strain ard1, stronger effect = lower value 0.972 | locus YHR027C, strain rpn1, stronger effect = lower value 0.985 | locus YHR030C, strain SLT2, stronger effect = lower value 1.02 and 1.03 | locus YHR079C, strain IRE1 (second series), stronger effect = lower value 1.02 | locus YHR079C, strain IRE1, stronger effect = lower value 1.04 | locus YHR094C, strain hxt1, stronger effect = lower value 1.01 | locus YHR129C, strain ARP1, stronger effect = lower value 1.01 | locus YHR142W, strain chs7, stronger effect = lower value 0.984 | locus YHR200W, strain rpn10, stronger effect = lower value 1.02 | locus YIL066C, strain RNR3, stronger effect = lower value 1.02 | locus YIL073C, strain SPO22, stronger effect = lower value 1.02 | locus YIL125W, strain kgd1, stronger effect = lower value 1.01 | locus YIR030C, strain dcg1, stronger effect = lower value 1.03 | locus YJL092W, strain hpr5, stronger effect = lower value 0.997 | locus YJL095W, strain BCK1 (second series), stronger effect = lower value 0.996 | locus YJL095W, strain BCK1, stronger effect = lower value 1.01 and 1.02 | locus YJL115W, strain asf1, stronger effect = lower value 0.966 | locus YJL129C, strain trk1, stronger effect = lower value 0.995 | locus YJL134W, strain LCB3, stronger effect = lower value 1.01 | locus YJL154C, strain vps35, stronger effect = lower value 0.988 | locus YJL164C, strain tpk1, stronger effect = lower value 0.99 | locus YJL166W, strain qcr8, stronger effect = lower value 1 | locus YJL168C, strain set2, stronger effect = lower value 1.02 | locus YJL187C, strain SWE1 (second series), stronger effect = lower value 1.01 | locus YJL187C, strain SWE1, stronger effect = lower value 0.992 | locus YJR043C, strain POL32, stronger effect = lower value 1.01 | locus YJR066W, strain TOR1, stronger effect = lower value 0.998

Reference: PubChem BioAssay AID1159580 (chemical genetic matrix, 2015)
